Test results as given in PubChem BioAssay (NCATS).
Records with an inconclusive call do not appear. Active and inactive are the calls of the source. Calls follow the shape of the dose curve; as a rule, active = well fitted inhibition curve with a large enough effect; inconclusive = small, poorly fitted or top-dose-only effect; inactive = flat fitted curve, though single readings scatter.

Assays:
[1] = molecular target: Luciferin 4-monooxygenase (Photinus pyralis) (UniProt P08659); assay: Biochemical firefly luciferase enzyme assay for NPC (AID 624030);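 also: purified P. pyralis luciferase at 10 nM with luciferin and ATP substrate; nearly all actives have a fitted effect of over 70% in size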; conditions: purified P. pyralis luciferase, luminescence, 5 min; series mostly up to 58.6 µM
Method in brief: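 Purified P. pyralis luciferase at 10 nM in 50 mM Tris Acetate (final), luminescence read within 5 minutes of enzyme addition to compounds. Activity normalised to PTC124 versus DMSO; concentration-response curves classed by r2, magnitude and activity.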

AA1029 = assay: qHTS profiling for inhibitors of Plasmodium falciparum proliferation (AID 504749); also: nearly all actives have a fitted effect of over 60% in size; conditions: P. falciparum in erythrocytes, SYBR Green DNA, 72 h; series mostly up to 28.7 µM
Method in brief: (§1)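 P. falciparum-infected erythrocytes (0.3% parasitemia, 2.5% hematocrit) incubated with compound 72 h at 37 C, 5% CO2. Parasite DNA detected by SYBR Green after lysis, overnight at room temperature; normalised to 0.29 uM artemisinin and DMSO.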

C2A = assay: as above; conditions: P. falciparum in erythrocytes, SYBR Green DNA, 72 h; series mostly up to 28.7 µM
Method in brief: as §1

CP191 = assay: as above; conditions: P. falciparum in erythrocytes, SYBR Green DNA, 72 h; series mostly up to 28.7 µM
Method in brief: as §1

CP217 = assay: as above; conditions: P. falciparum in erythrocytes, SYBR Green DNA, 72 h; series mostly up to 28.7 µM
Method in brief: as §1

CP237 = assay: as above; conditions: P. falciparum in erythrocytes, SYBR Green DNA, 72 h; series mostly up to 28.7 µM
Method in brief: as §1

CP238 = assay: as above; conditions: P. falciparum in erythrocytes, SYBR Green DNA, 72 h; series mostly up to 28.7 µM
Method in brief: as §1

CP250 = assay: as above; conditions: P. falciparum in erythrocytes, SYBR Green DNA, 72 h; series mostly up to 12.8 µM
Method in brief: as §1

CP252 = assay: as above; conditions: P. falciparum in erythrocytes, SYBR Green DNA, 72 h; series mostly up to 12.8 µM
Method in brief: as §1

CP256 = assay: as above; conditions: P. falciparum in erythrocytes, SYBR Green DNA, 72 h; series mostly up to 28.7 µM
Method in brief: as §1

Dd2 = assay: as above; conditions: P. falciparum in erythrocytes, SYBR Green DNA, 72 h; series mostly up to 28.7 µM
Method in brief: as §1

ECU = assay: as above; conditions: P. falciparum in erythrocytes, SYBR Green DNA, 72 h; series mostly up to 28.7 µM
Method in brief: as §1

FAB9 = assay: as above; conditions: P. falciparum in erythrocytes, SYBR Green DNA, 72 h; series mostly up to 28.7 µM
Method in brief: as §1

JCK = assay: as above; conditions: P. falciparum in erythrocytes, SYBR Green DNA, 72 h; series mostly up to 28.7 µM
Method in brief: as §1

N140 = assay: as above; conditions: P. falciparum in erythrocytes, SYBR Green DNA, 72 h; series mostly up to 28.7 µM
Method in brief: as §1

P93_24 = assay: as above; conditions: P. falciparum in erythrocytes, SYBR Green DNA, 72 h; series mostly up to 28.7 µM
Method in brief: as §1

PAD = assay: as above; conditions: P. falciparum in erythrocytes, SYBR Green DNA, 72 h; series mostly up to 28.7 µM
Method in brief: as §1

PC15 = assay: as above; conditions: P. falciparum in erythrocytes, SYBR Green DNA, 72 h; series mostly up to 28.7 µM
Method in brief: as §1

SC27B = assay: as above; conditions: P. falciparum in erythrocytes, SYBR Green DNA, 72 h; series mostly up to 28.7 µM
Method in brief: as §1

TAB165 = assay: as above; conditions: P. falciparum in erythrocytes, SYBR Green DNA, 72 h; series mostly up to 28.7 µM
Method in brief: as §1

Measured: Potency

Luciferin 4-monooxygenase (Photinus pyralis), sequence (P08659 whole entry, looked up): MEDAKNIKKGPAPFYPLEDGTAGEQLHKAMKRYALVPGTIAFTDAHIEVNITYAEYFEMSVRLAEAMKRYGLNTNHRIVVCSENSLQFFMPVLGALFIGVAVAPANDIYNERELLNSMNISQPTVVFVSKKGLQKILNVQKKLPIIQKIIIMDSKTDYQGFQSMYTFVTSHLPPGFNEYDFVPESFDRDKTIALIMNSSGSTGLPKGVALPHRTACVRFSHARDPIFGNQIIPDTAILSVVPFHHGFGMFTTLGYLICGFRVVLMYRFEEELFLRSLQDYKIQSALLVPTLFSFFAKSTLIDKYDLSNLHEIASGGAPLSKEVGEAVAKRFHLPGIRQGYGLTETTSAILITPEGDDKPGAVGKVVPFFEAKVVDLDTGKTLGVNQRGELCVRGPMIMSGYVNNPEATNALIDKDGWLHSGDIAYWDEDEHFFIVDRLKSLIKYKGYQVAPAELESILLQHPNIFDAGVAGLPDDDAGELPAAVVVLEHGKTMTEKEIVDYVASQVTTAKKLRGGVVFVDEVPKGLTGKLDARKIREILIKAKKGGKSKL

C[C@]12CC[C@H](O)CC1=CCC1C2CC[C@]2(C)C(=O)CC[C@@H]12 (stereo not given in full)
inactive: all assays above

C[C@@]12CC[C@H]3[C@@H](CC[C@@H]4C[C@H]5S[C@H]5C[C@]43C)[C@H]1CC[C@H]2O
inactive: all assays above

C[C@H](N)[C@@H](O)c1ccccc1
inactive: all assays above
